Compound activity deposited in PubChem by National Center for Advancing Translational Sciences (NCATS).
The full list was thinned out, with hits kept by preference.
Pf Dd2 growth – Plasmodium falciparum Dd2 growth inhibition; P. falciparum Dd2 growth, SYBR Green, 72 h; Potency, µM (series often up to 28.9 µM), inactives show top-dose activity, negative = inhibition, usual class: inhibitors; 4.3% of 120,000 active; active means well fitted inhibition curve with a large enough effect;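 further: plate controls were DMSO vehicle for no effect and reference drug for full effect; nearly all actives have a fitted effect of over 65% in size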
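Infected erythrocytes (Dd2, 0.3% parasitemia, 2.5% hematocrit final) are added to compound in RPMI-1640/Albumax II medium, grown 72 h at 37C in low oxygen, then lysed with saponin/Triton-X containing SYBR Green and read by fluorescence.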
* = called active by the depositor; i = inactive; [ ] = dose if it differs, or a comment. Potency means the concentration at half of the fitted maximal effect.

SMILES | Pf Dd2 growth
Oc1cccc(Nc2nc(-c3ccccc3)nc3ccccc23)c1 | -1%
C[C@@H](NC(=O)c1cccnc1)c1onc(-c2cccnc2)c1C(=O)O | 20%[44.1 µM]
CC(C)N1C[C@H](O)C[C@H]1c1nnc2n1CCN(C(=O)Cc1cccc(F)c1)C2 | 0%
CCn1ccc(C(=O)N2CCC([C@H]3[C@@H](OC)C(=O)N3C(C)C)CC2)n1 | 29%
O=C(c1ccc2c(c1)OCO2)N1CCC2(CNc3ccccc3[S+](=O)([O-])N2)C1 (configuration not stated) | 4%
CCCCc1nc2cc(C(=O)NCCNc3nc(C)cc(=O)[nH]3)ccc2o1 | -12%
CC[C@@H]1[C@H](NC(=O)C2(c3ccc(S(C)(=O)=O)cc3)CCC2)[C@@H]2CCO[C@H]12 | -7%
Cc1nnc(N2CCC(C(=O)NC(C)C)CC2)c2nn(-c3ccc(Cl)cc3)c(C)c12 | 27%
CC(C)c1nc2ccc(C(=O)NCCCN3CCN(c4cccc(Cl)c4)CC3)cc2o1 | -2%
COCc1cc(=O)n(CC(=O)Nc2ccc(F)cc2)c(N2CCOCC2)n1 | 25%
COc1ccc(-c2nc(CSCC(=O)N3CCN(c4ccccc4)CC3)c(C)o2)cc1 | 7.1µM*
CCCCN1C(=O)c2[nH]nc(-c3ccccc3O)c2C1c1ccc(OCc2ccccc2)c(OC)c1 (configuration not stated) | 11µM*
Cc1ccccc1NC(=O)N1CCC(CCNC(=O)C2CCC2)CC1 | 4%
CCn1ccc(C(=O)N2CC3CC(C2)[C@H]2CCCC(=O)N2C3)n1 (some centres not stated) | 14%
CS(=O)(=O)c1ccc(CNC[C@H]2Cn3ccnc3CO2)cc1 | 9%[44.1 µM]
CCc1nc2c(=O)n(CC(=O)N3CCN(C4CCCCC4)CC3)nc(C)c2s1 | 34%
CS(=O)(=O)N(C1CC1)C1CCOC2(CCN(C(=O)CCC3CCCC3)CC2)C1 (configuration not stated) | -6%
COCCN(C)C(=O)c1cn(C2CN(C(=O)NCc3ccc(C)cc3)C2)nn1 | 28%
Cc1csc(NC(=O)c2cnc3c(c2)N(C(=O)Cc2ccc(C(C)C)cc2)CCC3)n1 | 7.1µM*
O=C(c1n[nH]c2ccccc12)N1CCC(N2C(=O)C(OCC3CC3)C23CCCCC3)CC1 (configuration not stated) | 4.5µM*
CN(Cc1cccnc1)c1ccc2ncc(Nc3ccc4c(c3)OCO4)n2n1 | 7.9µM*
Cc1ccc(-c2nnc(C3CN(C(=O)c4cccnc4C)CC34CCOCC4)o2)cc1 (configuration not stated) | -14%
O=C(Nc1ccc(-c2nnc3n2CCCC3)cc1)c1ccc2ccccc2n1 | 1µM*
CC(=O)N1Cc2ccccc2CC2(CCN(Cc3cccnc3)C2)C1 (configuration not stated) | -12%
O=C(c1nnc(CN2CCN(CCO)CC2)n1-c1ccccc1)N1CCC[C@@H]1C(c1ccccc1)c1ccccc1 | i
SMILES | Pf Dd2 growth
COc1ccc2nc(C[C@@H]3C[C@@H](C(C)C)[C@H](CNC(=O)CCCC(=O)O)C=C3C)[nH]c2c1 | -12%
COCCn1ncc(N2CCC(NC(=O)c3ccccc3OC)CC2)cc1=O | -11%
COc1cc(CN(C(=O)C2CCC2)[C@H]2CCCCNC2=O)ccc1OCCc1scnc1C | -6%
O=C1c2c(nc(CNc3ccc(F)cc3)n2Cc2ccccc2)NCCN1CCN1CCCCC1 | i
CCN(CC)c1cc(CCC(=O)NCc2ccc(Cl)cc2)ccn1 | 5µM*
CC1=C[C@@H](CN(C)CCO)[C@H](C(C)C)C[C@H]1Cc1nnc(-c2ccc(N(C)C)cc2)o1 | 2.5µM*
O=C(O)CC1(CC(=O)N2CCN3C(=O)c4cc(-c5ccsc5)ccc4NC(=O)[C@@H]3C2)CCCC1 | i
COCCN(CCOC)CC[C@@H]1CC[C@H](O)[C@@H](C(=O)NCc2ccc(OC)cc2)O1 | -21%[44.1 µM]
CSc1ccc(-c2nc(CN3CCOC(CCO)C3)c(C)o2)cc1 (configuration not stated) | -10%
Cc1noc(C)c1C(=O)N1Cc2ccccc2CC2(CCN(CC3CCNCC3)CC2)C1 | 17%
O=C(c1cc2ccc3cccnc3c2[nH]1)N1CCCCC1 | 7%
CC1(C)C(=O)N(CCOc2ccccc2)[C@H]2CN(C3CCOCC3)C[C@H]2[S+]1(=O)[O-] | -19%[44.1 µM]
O=C(CCC[C@@H]1[C@H]2CCCN3CCC[C@@H](CN1C(=O)c1cccnc1)[C@@H]23)N1CCCC1 | 3%
O=C1NCc2ccccc2CC12CCN(Cc1ccc(Cl)cc1)C2 (configuration not stated) | -6%
COCc1noc(-c2ccc(NC[C@H]3CCc4ccccc4O3)nc2)n1 | -28%
COC(=O)c1ccccc1NC(=O)O[C@@H]1CO[C@H]2[C@@H]1OC[C@@H]2Nc1nccc(-c2ccc(N(C)C)cc2)n1 | 5µM*
O=C1CC2CCN([S+](=O)([O-])c3cc(C(F)(F)F)cc(C(F)(F)F)c3)CC2CCN1 (configuration not stated) | 13%
Cc1nc(C2CC(O)C2)cc(N(C)Cc2ccc3c(c2)OCO3)n1 (configuration not stated) | -3%
CCc1ccc(C(=O)N2CCC(N3C(=O)CCC3C(=O)NCc3ccccc3)CC2)cc1 (configuration not stated) | -14%
CC1=C[C@@H](CN2CCN(c3ncccn3)CC2)[C@H](C(C)C)C[C@H]1Cc1nnc(COc2ccc(F)cc2)o1 | 0.89µM*
Cc1ccc(CCNC(=O)c2ccc3c(c2)N(Cc2ccccc2)C(=O)c2ccccc2S3=O)cc1 (configuration not stated) | i
COc1ccc(Cl)cc1C(=O)NC1CCN(C(=O)c2cc3c(=O)[nH]c(C)cn3n2)CC1 | 5µM*
O=C(CC[C@H]1NC(=O)c2ccccc2NC1=O)Nc1n[nH]c(Cc2ccc(F)cc2)n1 | 5%
COc1ccc(CCNC(=O)c2c(C)noc2-c2ccc3c(c2)OCO3)cc1OC | -13%
CCc1ccc(NC(=O)C2CCN(S(=O)(=O)c3c(C)noc3/C=C/c3cccs3)CC2)cc1 | 13µM*
SMILES | Pf Dd2 growth
Cc1cccc(S(=O)(=O)N2CCC(Oc3ncccc3C(=O)N3CCOCC3)C2)c1 (configuration not stated) | 26%
Cc1ccc2nc(-c3ccco3)c(Nc3ccc4c(c3)OCCO4)n2c1 | -5%
C#CCNC(=O)c1nc(-c2ccc(Cl)cc2)c2ccccn12 | -26%[44.1 µM]
COc1cccc(-c2nc(-c3nnn4c3COC(c3ccc(C)cc3)C4)no2)c1OC (configuration not stated) | -4%
Cc1nc(N2CCC(C(=O)NCc3ccc4c(c3)OCO4)CC2)cc(C(F)(F)F)n1 | -16%
O=C(O)CCC(=O)N1Cc2ccccc2CC2(CCN(CC3CCNC3)C2)C1 (configuration not stated) | 14%
O=C(c1ccc(=O)[nH]c1)N1CCCC(CCc2cccc(C(F)(F)F)c2)C1 (configuration not stated) | -14%
Cc1ccc(S(=O)(=O)N[C@H]2CO[C@H]3[C@@H]2OC[C@@H]3Nc2nccc(C(C)(C)C)n2)cc1 | i
CCS(=O)(=O)Nc1ccc(C2(C(=O)NCc3ccccc3F)CCCCC2)cc1 | i
